In PubChem BioAssay (NCI) one finds growth inhibition data, which are given here for 21 compounds.

About 79,000 compounds went through this panel and 15% of them were active in at least one assay; those are over-represented in the sample as a whole. Unmarked numbers belong to inactive results. The source made the active and inactive calls. No stated cut-off is given here; in the data, active means growth inhibition above about 70%; inactive means the rest.

The nature of assay [1]: NCI Yeast Anticancer Drug Screen. Data for the rad50 strain (AID 155).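 Further: 0% = growth of vehicle-only cultures of the same strain.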 Particulars: S. cerevisiae rad50 strain growth inhibition; at 50.0 µM; stronger effect = higher value. The essentials: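 DNA repair mutant yeast, compound exposure, growth read-out; inhibition is taken relative to vehicle.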
Assay [2] in a line: NCI Yeast Anticancer Drug Screen. Data for the mec2-1 strain (AID 157). Particulars: S. cerevisiae mec2-1 strain, at 50.0 µM, stronger effect = higher value. The essentials:
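Yeast mec2-1 mutant treated with compound. Readout: growth inhibition vs vehicle controls.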

Assay [3] in a line: NCI Yeast Anticancer Drug Screen. Data for the sgs1 mgt1 strain (AID 161).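 Further: 0% = growth of cultures given vehicle only.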 Particulars: S. cerevisiae sgs1 mgt1 strain, at 50.0 µM, stronger effect = higher value. In a few lines:
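Test agents were incubated with a DNA-repair-mutant yeast strain. Growth was then read and compared against vehicle-treated controls.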

Assay [4] in a line: NCI Yeast Anticancer Drug Screen. Data for the cln2 rad14 strain (AID 165).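 Further: 0% = growth equal to vehicle treated cultures.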 Particulars: S. cerevisiae cln2 rad14 strain, at 50.0 µM, stronger effect = higher value. The essentials: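 cln2 rad14 yeast strain; compound exposure; growth inhibition read vs vehicle controls.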
Assay [5] can be described thus: NCI Yeast Anticancer Drug Screen. Data for the bub3 strain (AID 167). Particulars: S. cerevisiae bub3 mutant strain, at 50.0 µM, stronger effect = higher value. In a few lines:
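In this screen, a yeast mutant lacking normal mitotic checkpoint function is challenged with compound. Relative growth versus vehicle gives the inhibition value.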

Assay [6] in a line: NCI Yeast Anticancer Drug Screen. Data for the mlh1 rad18 strain (AID 175). Particulars: S. cerevisiae mlh1 rad18 strain growth inhibition; at 50.0 µM; stronger effect = higher value. The essentials: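 Yeast w/ defined DNA-repair lesions; compound exposure; growth vs vehicle controls → % inhibition.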

For `O=[As](c1ccccc1Br)(c1ccccc1Br)c1ccccc1Br`, the growth inhibition in assay [1] was 70%; in assay [2], 19.2%; in assay [3], 58.7%; in assay [4] it was 13.4%; in assay [5], 22.2%; in assay [6], 20.9%.

Regarding `CC(C)NC(=O)C(Cl)CCl` (stereo unspecified), the growth inhibition in assay [1] was 13.7%; in assay [2], 8.9%; in assay [3] it was 18.3%; in assay [4], 11.5%; in assay [5], 2.8%; in assay [6], 6.7%.

For the compound `COCC(=O)CP(=O)(OC)OC`, the growth inhibition in assay [1] was -20.6%; in assay [2], -19.6%; in assay [3], -11.6%; in assay [4], 18.6%; in assay [5], -14.7%; in assay [6] it was 1.35%.

Turning to `C=C(C)CNC1=C(C)C(=O)C2=C(C1=O)[C@H](COC(N)=O)[C@]1(OC)[C@@H]3N[C@@H]3CN21`, the growth inhibition in assay [1] was 5.15%; in assay [2], -9.35%; in assay [3] it was 13.3%; in assay [4], 23.9%; in assay [5], 19.4%; in assay [6], 74.7% (active).

With `C=C(C)c1ccccc1` (tested in a mixture with another compound), the growth inhibition in assay [1] is 28%; in assay [2], 9.05%; in assay [3] it was -19.9%; in assay [4], -8.8%; in assay [5] it was -3.2%; in assay [6], 10.6%.

For `[Cl][Pt]([Cl])[Cl].[NH-]C1CN2CCC1CC2` (stereo unspecified), the growth inhibition in assay [1] was 19.9%; in assay [2], 19.4%; in assay [3] it was -13.8%; in assay [4] it was 22.4%; in assay [5] it was 2.2%; in assay [6], -7.55%.

For `CN(C)P1(N(C)C)=NP(c2ccccc2)(c2ccccc2)=NP(N(C)C)(N(C)C)=N1`, the growth inhibition in assay [1] was 13.3%; in assay [2], 20.9%; in assay [3], 47.5%; in assay [4], 24.2%; in assay [5], 1.9%; in assay [6], 48.2%.

Take `CC(=O)Nc1ccc([N+](=O)[O-])c(C(F)(F)F)c1`: the growth inhibition was -4.2% in assay [1]; -6.4% in assay [2]; 9.05% in assay [3]; 13.1% in assay [4]; -3.9% in assay [5]; 6.05% in assay [6].

For the compound `CSC(=S)N(C)c1nc(=[N+](C)C)ss1`, the growth inhibition in assay [1] was -12.8%; in assay [2] it was -1.2%; in assay [3] it was -9.8%; in assay [4], -32.4%; in assay [5], -2.25%; in assay [6], 27.3%.

Consider `COc1ccc(C(OCC2OC(n3ccc(Oc4c(F)c(F)c(F)c(F)c4F)nc3=O)CC2OP(OCCC#N)N(C(C)C)C(C)C)(c2ccccc2)c2ccc(OC)cc2)cc1` (stereo unspecified), for which the growth inhibition in assay [1] was 18.1%; in assay [2] it was 4.8%; in assay [3], 6.65%; in assay [4], -9.2%; in assay [5], -7.2%; in assay [6], -2.65%.

As to `COc1oc(C2C/C(=C/C(C)=C/C(C)=C/C(C)=C/c3ccc([N+](=O)[O-])cc3)CO2)c(C)c(=O)c1C` (stereo unspecified), the growth inhibition in assay [1] was 1.15%; in assay [2], -4.75%; in assay [3], -9.4%; in assay [4] it was -6.85%; in assay [5], -8.15%; in assay [6] it was -33%.

On to `C=CCc1cc(OC)c2c(c1OC)OCO2`, for which the growth inhibition in assay [1] was 6.3%; in assay [2] it was 8.95%; in assay [3], -0.7%; in assay [4] it was 2.05%; in assay [5] it was -1.9%; in assay [6], 7.05%.

As for `CN(C)P1(=O)NCC(C(C)(C)C)CO1` (stereo unspecified), the growth inhibition in assay [1] was 26.4%; in assay [2], -21.1%; in assay [3] it was -5.3%; in assay [4], 21.6%; in assay [5], -0.1%; in assay [6], -16.8%.

With `CC(=O)Cc1ccc(C)cc1`, the growth inhibition in assay [1] was -40.4%; in assay [2], -41.8%; in assay [3], -29.5%; in assay [4], 7.3%; in assay [5], -44.5%; in assay [6], -20.3%.

Consider `CCCCCC[n+]1noc(N)c1-c1ccc(-c2c(N)on[n+]2CCCCCC)cc1`, for which the growth inhibition in assay [1] was 17.6%; in assay [2], -1.35%; in assay [3], 26.1%; in assay [4], 21.8%; in assay [5] it was 16.2%; in assay [6], 18.5%.

Turning to `Cc1cc(S(=O)(=O)F)ccc1NC(=O)NCc1ccc(N2C(N)=NC(N)=NC2(C)C)cc1`, the growth inhibition in assay [1] is -6.25%; in assay [2], -18%; in assay [3], -3.95%; in assay [4], -37.7%; in assay [5], -9.4%; in assay [6], -8.3%.

In the case of `O=C(Nc1ccccc1)N(C1=NCC(CI)S1)c1ccc(F)cc1F` (stereo unspecified), the growth inhibition in assay [1] is 18.3%; in assay [2] it was 6.75%; in assay [3], -6.95%; in assay [4], 7.7%; in assay [5], 2.95%; in assay [6], -40.1%.

`CC(C)=C=CP(=O)(O)c1ccccc1`: the growth inhibition in assay [1] is -25.1%; in assay [2], -24.1%; in assay [3] it was -15.7%; in assay [4], 31.9%; in assay [5] it was -14.3%; in assay [6] it was 4.45%.

For `c1ccc([Se+](c2ccccc2)c2ccccc2)cc1`, the growth inhibition in assay [1] was 16.8%; in assay [2] it was -46.5%; in assay [3], 1.75%; in assay [4], -10.1%; in assay [5], -1.55%; in assay [6], 17.9%.

For the compound `CCOP(=O)(OCC)SC#N`, the growth inhibition in assay [1] is 15.1%; in assay [2], -2.85%; in assay [3], -6.4%; in assay [4], 6.5%; in assay [5], -1.05%; in assay [6] it was 16.1%.

Regarding `CC(I)C(N)=O` (stereo unspecified), the growth inhibition in assay [1] was -16.6%; in assay [2], -19.7%; in assay [3] it was -19.5%; in assay [4] it was -4.15%; in assay [5] it was -4%; in assay [6] it was -17%.
